High-throughput results as filed in PubChem BioAssay.
Shown is part of a subset that was picked to be rich in hits.
ROC1-CUL1 inh = human ROC1-CUL1 E3 ligase inhibition | in vitro K48 di-Ub FRET, acceptor:donor ratio, 45 min | P62877+Q13616 | inhibition, % at 10 µM | actives 0.6% (n = 140,000); in the data active = inhibition above about 25%
* = called active by the depositor.

SMILES | ROC1-CUL1 inh
Cc1cccc2c(C(=O)N(C)C)cc(-c3cnn(Cc4ccccc4)c3)nc12 | 1
COc1ccc(S(=O)(=O)Nc2cc(Sc3ncn[nH]3)c(O)c3ccccc23)cc1 | 97*
CCN(CC)C(=O)CN(Cc1ccc(Cl)c(Cl)c1)S(=O)(=O)c1ccc(Cl)cc1 | 2
C#CCSc1nc2c(c(=O)n1Cc1ccccc1)C1(CCCCC1)Cc1ccccc1-2 | -7
CCN(CC)c1ccc(C=C2C(=O)N(C)C(=S)N(C)C2=O)c(OC)c1 | -8
CN1CCN(C(=O)/C=C/c2ccc(C#N)cc2)CC1 | 3
CCOC(=O)CN1C(=O)S/C(=C/c2ccc(Br)o2)C1=O | 7
COc1c(I)cc(I)cc1/C=C1\C(=O)NN(c2cccc(Cl)c2)C1=O | 48*
CCOC(=O)CNC(=O)N1CCc2onc(-c3cccc(F)c3)c2C1 | -3
COCCn1c(CCC(=O)Nc2ccc(C)c(Cl)c2)nc2cccnc21 | 4
OC(CNc1ccc(Cl)cc1)Cn1c2ccc(Br)cc2c2cc(Br)ccc21 (centres undefined) | -5
NCCCNS(=O)(=O)c1ccccc1 | 9
COc1ccc(N2C(=O)/C(=C\c3ccc(OC(=O)c4cccs4)c(OC)c3)SC2=S)cc1 | -9
Cc1[nH]n(-c2ccccc2)c(=O)c1/C=N/NC(=O)Cc1ccc(Br)cc1 | 0
CC(C(=O)N(C)C)N(c1ccc(Cl)cc1)S(C)(=O)=O (centres undefined) | 7
CN(CC1CCCCO1)C(=O)c1ccc2oc(-c3cccc(F)c3)nc2c1 (centres undefined) | 7
COc1ccc(CCNC(=O)Cc2ccc(OCc3ccccc3)c(OCc3ccccc3)c2)cc1OC | -3
O=C(O)c1ccc2c(c1)C1C=CCC1C(c1cccc3ccccc13)N2 (centres undefined) | 95*
CCOC(=O)c1c(C)sc(-c2c(-c3ccc4c(c3)OCCO4)[nH]c3c2c(=O)[nH]c(=O)n3C)c1O | 30*
O=C1Nc2ccc(S(=O)(=O)Nc3ccc(O)cc3)c3cccc1c23 | 0
CCN(CC)CCN=C(N)C(C#N)CC1=Nc2ccccc2C1=O (centres undefined) | 0
O=C1NN(c2ccc(Cl)cc2)C(=O)/C1=C\c1ccc(F)cc1 | 38*
CCOC(=O)C1=C(C)OC(=N)C(C#N)C1c1ccccc1 (centres undefined) | -2
Cc1ccc(NC(=O)c2cccc3c2C(=O)c2ccccc2-3)cc1 | 2
NS(=O)(=O)c1nnc(NS(=O)(=O)c2ccc(NC(=O)c3ccccn3)cc2)s1 | 2
SMILES | ROC1-CUL1 inh
O=C(/C=C/c1ccc(Cl)cc1)Nc1ccc(NC(=O)c2ccco2)cc1 | -4
Cc1ccc2c(c1)-c1c(c(C(=O)N3CCN(c4cc(C)ccc4C)CC3)nn1C)CS2 | 44*
CSc1ccc(C(=O)/C=C/c2ccccc2)cc1 | 3
Cc1ccccc1N=Cc1cc2c(cc1[N+](=O)[O-])OCO2 | -1
COc1ccc2c(=O)c(Br)cccc2c1OC | 3
COc1cc(NC(C)=O)c(-c2c(NC(C)=O)cc(OC)c(OC)c2OC)c(OC)c1OC | 5
CCOc1c(Cl)cc(C(=O)Nc2ccccc2C(F)(F)F)cc1Cl | 3
Cc1cc(Cl)ccc1OCC(=O)NNC(=O)[C@@H]1CCCC[C@@H]1C(=O)O | -2
CCOC(=O)c1c(C)n(-c2ccccc2)c(C)nc1=S | 11
COc1cccc(C2OC3(C(=O)c4ccccc4C3=O)C3C(=O)N(c4ccc(Br)cc4)C(=O)C23)c1 (centres undefined) | -6
CC(C)NC(=O)C1CCN(C2CCN(C(=O)C3(C)CCCCC3)CC2)CC1 | 5
CSc1nnc2c(n1)OC(c1c(C)nn(-c3ccccc3)c1Cl)=Nc1ccccc1-2 | -1
COc1cccc(CCC2CCCN(Cc3nccn3C)C2)c1 (centres undefined) | 5
COc1cc(/C=C2\C(=O)NN(c3ccccc3)C2=O)ccc1OCc1ccccc1 | 14
CN1CCC2=NC(=S)C(C#N)=C(c3ccc(F)cc3)C2C1 (centres undefined) | 97*
CCOc1cc(NC(=O)C(C(F)(F)F)C(F)(F)F)c(OCC)cc1NC(=O)c1ccccc1 | 67*
Cc1[nH][nH]c(=O)c1C(c1c(C)[nH][nH]c1=O)c1cn(Cc2cccc3ccccc23)c2ccccc12 | 39*
CCCCOC(=O)c1c2c(n3cc4ccccc4cc13)C(=O)c1ccccc1C2=O | 7
Cc1ccc(C2(O)CC(C(F)(F)F)=NN2C(=O)c2cccc(Cl)c2)cc1 (centres undefined) | -1
Cc1cc(C(F)(F)F)n2nc(N)c(N=Nc3cccc(C(F)(F)F)c3)c2n1 | 11
N#CC(CC1=Nc2ccccc2C1=O)C(N)=NC1CCCCC1 (centres undefined) | 71*
CCOc1ccccc1[C@@H]1C[C@H]2CN(C3Cc4ccccc4C3)C(=O)[C@]23CCCN13 | 3
O=C(Nc1ccc(C(F)(F)F)cc1)c1ccc(N2CCOCC2)cc1 | 1
COc1ccccc1C1NC(=O)c2n[nH]c(-c3cccs3)c21 (centres undefined) | 3
Cc1ccc(C)n1-c1cccc(Cl)c1Cl | 3
O=C1NN(c2ccc(Cl)cc2)C(=O)/C1=C\c1cc(I)cc(I)c1O | -11
COc1cc2c(cc1OC)C(C(C)c1ccc(CC(C)C)cc1)N(C(C)=O)CC2 (centres undefined) | -14
Cc1sc(N)c2c(=O)oc3c4ccccc4ccc3c12 | -7
